Consider three sequences from paper PMC8384837, “Expanding the binding specificity for RNA recognition by a PUF domain”.

In this assay the target is PUM1 PUF domain R3-GRT (Homo sapiens, UniProt Q14671 828-1176, C935G;Q939T). Put plainly: yeast three-hybrid, YBZ-1, SC-Leu-His + 0.5 mM 3-AT, 4 days. The note with it: tags: N-Gal4 AD-HA kept; label: inside an RPR1-promoter hybrid RNA with tandem MS2 sites; ssRNA. In short, it runs like this: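 Repeat regions from input (SC-Leu) and selection (SC-Leu-His + 0.5 mM 3-AT) plates were PCR-amplified and Illumina-sequenced after four days of growth. The cells were strain YBZ-1 with a LexA–MS2 coat fusion and a HIS3 reporter, co-expressing Pumilio-1 PUF domain libraries and matching RNA elements from a centromeric plasmid. The interaction score is the log change in variant frequency from input to selection, taken in log2 with a pseudocount of 1 for absent variants.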
Turning to “GGCUAGAACUAGUGGAUCCCCCGGCGCCCGGCGGCUCGAGCCCGGGUAAGUGUAAUUAGUCUGCAUGCCGCCGGGCGCCAUGCCUGCAGGUCGACUCUAGAAAACAUG”, the binding signal is 1.63 log2 enrichment (interaction score).
On to “GGCUAGAACUAGUGGAUCCCCCGGCGCCCGGCGGCUCGAGCCCGGGUAAGUGUAAAUAGUCUGCAUGCCGCCGGGCGCCAUGCCUGCAGGUCGACUCUAGAAAACAUG”, for which the binding signal was 2.82 log2 enrichment (interaction score).
On to “GGCUAGAACUAGUGGAUCCCCCGGCGCCCGGCGGCUCGAGCCCGGGUAAGUGUAAGUAGUCUGCAUGCCGCCGGGCGCCAUGCCUGCAGGUCGACUCUAGAAAACAUG”, for which the binding signal is 1.58 log2 enrichment (interaction score).
